Data published in the supplement of paper PMC11732987, “Enantioselective OTUD7B fragment discovery through chemoproteomics screening and high-throughput optimisation” (Communications Chemistry, 2025).

Legend:
Test in all cases: log2 ratio of Biotin-Ahx-Ub-VS probe labelling (fragment/DMSO); higher = less target engagement (more negative = stronger competition), active = hit call of the paper (q ≤ 0.05, log2 ratio ≤ -1)
Conditions in all cases: compound concentration: 200 uM; treatment time: 3 h
[1] = biological target: T1, ALG13 (UniProt Q9NP73)
T1 sequence (whole entry): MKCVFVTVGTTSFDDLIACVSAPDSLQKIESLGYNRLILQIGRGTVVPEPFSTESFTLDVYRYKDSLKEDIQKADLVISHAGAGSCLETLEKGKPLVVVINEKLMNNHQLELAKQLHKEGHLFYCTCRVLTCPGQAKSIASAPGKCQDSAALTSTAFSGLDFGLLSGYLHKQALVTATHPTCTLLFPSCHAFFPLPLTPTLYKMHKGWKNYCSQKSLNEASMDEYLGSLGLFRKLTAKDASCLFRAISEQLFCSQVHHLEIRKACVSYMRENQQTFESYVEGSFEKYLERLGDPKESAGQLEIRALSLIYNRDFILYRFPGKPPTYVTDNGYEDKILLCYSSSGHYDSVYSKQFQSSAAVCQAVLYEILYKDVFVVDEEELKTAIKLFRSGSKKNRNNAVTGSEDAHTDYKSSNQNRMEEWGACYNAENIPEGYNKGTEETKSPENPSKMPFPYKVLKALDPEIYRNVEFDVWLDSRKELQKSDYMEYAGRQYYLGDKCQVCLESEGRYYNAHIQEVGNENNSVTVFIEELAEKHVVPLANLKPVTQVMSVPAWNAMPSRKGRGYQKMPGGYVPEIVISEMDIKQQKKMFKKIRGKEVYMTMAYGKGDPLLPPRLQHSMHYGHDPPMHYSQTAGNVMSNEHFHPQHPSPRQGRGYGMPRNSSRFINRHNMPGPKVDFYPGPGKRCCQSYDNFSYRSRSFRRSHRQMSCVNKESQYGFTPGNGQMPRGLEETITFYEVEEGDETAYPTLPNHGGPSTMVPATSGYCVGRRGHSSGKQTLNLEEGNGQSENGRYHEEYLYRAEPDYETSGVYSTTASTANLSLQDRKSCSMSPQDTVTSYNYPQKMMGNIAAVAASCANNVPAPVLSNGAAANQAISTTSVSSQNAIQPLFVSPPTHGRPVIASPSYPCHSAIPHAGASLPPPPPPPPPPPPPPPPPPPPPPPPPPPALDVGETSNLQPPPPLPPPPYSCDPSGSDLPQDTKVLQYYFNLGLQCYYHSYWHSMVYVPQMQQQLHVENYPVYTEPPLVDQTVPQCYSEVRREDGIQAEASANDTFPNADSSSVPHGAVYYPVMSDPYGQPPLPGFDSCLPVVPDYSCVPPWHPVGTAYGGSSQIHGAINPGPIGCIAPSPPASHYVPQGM
How it was run: (§1)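 HEK293T lysate, 495 µg per sample in Tris/CHAPS/IGEPAL buffer with protease inhibitors, was treated in triplicate with fragment at 200 µM or vehicle for 3 h and then with Biotin-Ahx-Ub-VS at 0.5 µM final for 1 h. Labelled DUBs were NeutrAvidin-enriched, digested with LysC and trypsin, and run by diaPASEF LC-MS/MS. Spectronaut label-free quantities were global-median-normalised, and values are average log2 fragment/vehicle ratios by unpaired t-test on proteins with ≥2 unique peptides.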

[2] = biological target: ATXN3 (UniProt P54252)
How it was run: as §1

[3] = biological target: T2, BAP1 (UniProt Q92560)
T2 sequence (whole entry): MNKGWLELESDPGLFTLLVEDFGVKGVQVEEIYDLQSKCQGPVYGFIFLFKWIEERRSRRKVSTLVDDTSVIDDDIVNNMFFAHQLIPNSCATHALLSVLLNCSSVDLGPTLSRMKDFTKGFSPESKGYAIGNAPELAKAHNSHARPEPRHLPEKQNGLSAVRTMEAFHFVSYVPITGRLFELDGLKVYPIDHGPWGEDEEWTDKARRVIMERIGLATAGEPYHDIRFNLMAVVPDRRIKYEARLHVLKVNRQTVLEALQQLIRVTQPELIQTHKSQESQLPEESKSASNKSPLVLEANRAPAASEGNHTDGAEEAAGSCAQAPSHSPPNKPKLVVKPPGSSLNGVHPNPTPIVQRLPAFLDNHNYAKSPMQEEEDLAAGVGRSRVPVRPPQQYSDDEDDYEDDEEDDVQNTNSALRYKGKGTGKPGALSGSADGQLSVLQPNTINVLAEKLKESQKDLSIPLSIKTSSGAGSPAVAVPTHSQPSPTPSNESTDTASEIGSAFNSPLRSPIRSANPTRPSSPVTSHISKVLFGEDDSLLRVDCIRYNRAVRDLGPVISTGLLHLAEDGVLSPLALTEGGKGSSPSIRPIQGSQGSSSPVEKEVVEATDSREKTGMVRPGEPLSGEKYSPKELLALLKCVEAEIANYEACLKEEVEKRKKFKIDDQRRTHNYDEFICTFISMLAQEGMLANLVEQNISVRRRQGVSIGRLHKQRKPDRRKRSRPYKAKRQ
How it was run: as §1

[4] = biological target: EIF3F (UniProt O00303)
How it was run: as §1

[5] = biological target: EIF3H (UniProt O15372)
How it was run: as §1

[6] = biological target: T3, FAM105A (UniProt Q9NUU6)
T3 sequence (whole entry): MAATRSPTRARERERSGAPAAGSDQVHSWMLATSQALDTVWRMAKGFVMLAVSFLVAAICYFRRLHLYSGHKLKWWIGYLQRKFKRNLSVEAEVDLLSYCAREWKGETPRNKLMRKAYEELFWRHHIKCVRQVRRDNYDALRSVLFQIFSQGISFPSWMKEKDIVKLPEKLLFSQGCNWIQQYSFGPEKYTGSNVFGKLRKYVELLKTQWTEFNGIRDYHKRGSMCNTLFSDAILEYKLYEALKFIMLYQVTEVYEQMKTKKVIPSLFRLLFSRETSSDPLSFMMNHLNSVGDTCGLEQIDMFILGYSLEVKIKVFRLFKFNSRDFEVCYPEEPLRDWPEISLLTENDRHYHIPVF
How it was run: as §1

[7] = biological target: OTUB1 (UniProt Q96FW1)
How it was run: as §1

[8] = biological target: T4, OTUD4 (UniProt Q01804)
T4 sequence (whole entry): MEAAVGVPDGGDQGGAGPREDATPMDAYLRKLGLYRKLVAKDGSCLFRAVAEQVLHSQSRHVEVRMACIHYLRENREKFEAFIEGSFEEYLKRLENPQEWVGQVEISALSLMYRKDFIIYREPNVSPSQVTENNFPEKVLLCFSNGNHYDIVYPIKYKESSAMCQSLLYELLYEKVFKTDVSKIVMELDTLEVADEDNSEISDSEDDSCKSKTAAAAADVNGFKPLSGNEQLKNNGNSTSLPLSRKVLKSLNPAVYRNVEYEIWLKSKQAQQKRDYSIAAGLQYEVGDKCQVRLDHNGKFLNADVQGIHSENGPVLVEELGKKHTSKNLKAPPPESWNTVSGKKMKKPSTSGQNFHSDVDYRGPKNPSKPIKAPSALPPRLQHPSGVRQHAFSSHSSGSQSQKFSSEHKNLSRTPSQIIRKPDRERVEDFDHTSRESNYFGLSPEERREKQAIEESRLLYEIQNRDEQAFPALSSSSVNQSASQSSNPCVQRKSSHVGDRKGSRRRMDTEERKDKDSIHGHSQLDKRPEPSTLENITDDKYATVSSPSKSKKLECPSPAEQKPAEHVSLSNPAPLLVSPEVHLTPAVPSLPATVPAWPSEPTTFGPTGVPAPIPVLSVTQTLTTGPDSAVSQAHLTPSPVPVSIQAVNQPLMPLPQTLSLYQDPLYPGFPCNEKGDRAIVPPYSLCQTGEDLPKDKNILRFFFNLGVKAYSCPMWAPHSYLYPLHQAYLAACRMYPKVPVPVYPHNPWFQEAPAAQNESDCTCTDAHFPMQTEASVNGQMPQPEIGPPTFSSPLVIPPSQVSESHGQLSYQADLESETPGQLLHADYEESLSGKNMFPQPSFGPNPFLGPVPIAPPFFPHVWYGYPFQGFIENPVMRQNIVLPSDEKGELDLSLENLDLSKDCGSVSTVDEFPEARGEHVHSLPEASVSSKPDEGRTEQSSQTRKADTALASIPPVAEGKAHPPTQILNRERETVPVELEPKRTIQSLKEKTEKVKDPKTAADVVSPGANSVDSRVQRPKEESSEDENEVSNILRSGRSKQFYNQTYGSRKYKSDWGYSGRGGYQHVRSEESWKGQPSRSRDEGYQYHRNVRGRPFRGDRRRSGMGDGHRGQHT
How it was run: as §1

[9] = biological target: T5, OTUD5 (UniProt Q96G74)
T5 sequence (whole entry): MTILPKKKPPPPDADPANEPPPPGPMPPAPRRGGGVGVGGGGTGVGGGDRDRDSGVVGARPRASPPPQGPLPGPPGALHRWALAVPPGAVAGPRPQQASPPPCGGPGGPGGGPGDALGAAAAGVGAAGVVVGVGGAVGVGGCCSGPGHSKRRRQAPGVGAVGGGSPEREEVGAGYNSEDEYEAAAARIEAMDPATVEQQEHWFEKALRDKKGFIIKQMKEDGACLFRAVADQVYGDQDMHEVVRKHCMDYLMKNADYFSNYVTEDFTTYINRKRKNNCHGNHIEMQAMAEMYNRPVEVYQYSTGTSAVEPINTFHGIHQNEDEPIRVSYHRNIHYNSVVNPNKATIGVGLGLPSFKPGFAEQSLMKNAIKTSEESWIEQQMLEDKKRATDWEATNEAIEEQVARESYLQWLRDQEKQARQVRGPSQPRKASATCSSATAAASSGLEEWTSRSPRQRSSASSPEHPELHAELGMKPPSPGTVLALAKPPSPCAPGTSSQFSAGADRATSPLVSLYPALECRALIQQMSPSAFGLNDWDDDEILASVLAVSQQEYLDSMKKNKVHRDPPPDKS
How it was run: as §1

Measured: log2 ratio of Biotin-Ahx-Ub-VS probe labelling

Sequence of EIF3F (O00303 whole entry): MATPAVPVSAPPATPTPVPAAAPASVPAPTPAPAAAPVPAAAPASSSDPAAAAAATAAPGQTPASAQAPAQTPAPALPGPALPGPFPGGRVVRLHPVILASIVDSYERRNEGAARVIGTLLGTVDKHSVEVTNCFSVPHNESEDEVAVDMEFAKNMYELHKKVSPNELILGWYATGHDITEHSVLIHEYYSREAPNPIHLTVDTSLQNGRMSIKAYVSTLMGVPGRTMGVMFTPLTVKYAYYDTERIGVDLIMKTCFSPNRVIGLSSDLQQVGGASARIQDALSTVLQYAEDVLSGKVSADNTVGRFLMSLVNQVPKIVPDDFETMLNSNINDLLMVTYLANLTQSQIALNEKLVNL
Sequence of OTUB1 (Q96FW1 whole entry): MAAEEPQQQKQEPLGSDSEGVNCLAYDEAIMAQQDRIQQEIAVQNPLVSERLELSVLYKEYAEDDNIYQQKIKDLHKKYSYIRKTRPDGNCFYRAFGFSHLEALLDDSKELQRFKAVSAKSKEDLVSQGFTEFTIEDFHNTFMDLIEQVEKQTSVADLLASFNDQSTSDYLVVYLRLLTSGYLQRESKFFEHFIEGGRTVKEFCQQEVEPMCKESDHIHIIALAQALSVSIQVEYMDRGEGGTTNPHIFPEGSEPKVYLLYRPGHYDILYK
Sequence of EIF3H (O15372 whole entry): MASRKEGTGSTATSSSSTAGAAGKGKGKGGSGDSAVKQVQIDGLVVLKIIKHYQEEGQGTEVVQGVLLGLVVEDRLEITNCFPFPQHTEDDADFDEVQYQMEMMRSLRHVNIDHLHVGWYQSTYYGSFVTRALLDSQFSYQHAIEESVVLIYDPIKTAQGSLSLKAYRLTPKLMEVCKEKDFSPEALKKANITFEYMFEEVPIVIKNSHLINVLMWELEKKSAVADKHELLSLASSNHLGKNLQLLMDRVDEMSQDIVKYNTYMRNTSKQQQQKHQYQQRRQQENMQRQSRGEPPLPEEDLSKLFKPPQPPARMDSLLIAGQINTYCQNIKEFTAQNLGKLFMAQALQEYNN
Sequence of ATXN3 (P54252 whole entry): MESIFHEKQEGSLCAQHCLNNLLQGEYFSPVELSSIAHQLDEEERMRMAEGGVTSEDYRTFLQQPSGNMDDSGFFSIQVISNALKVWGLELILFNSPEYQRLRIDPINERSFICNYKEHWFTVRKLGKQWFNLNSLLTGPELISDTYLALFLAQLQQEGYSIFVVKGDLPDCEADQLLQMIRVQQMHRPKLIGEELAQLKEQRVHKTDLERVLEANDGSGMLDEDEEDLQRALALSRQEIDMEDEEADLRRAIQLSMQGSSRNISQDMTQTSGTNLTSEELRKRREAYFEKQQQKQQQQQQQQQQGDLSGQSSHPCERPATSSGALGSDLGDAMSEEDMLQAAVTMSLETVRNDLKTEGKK

O=C(CCl)NC(Cn1ccccc1=O)c1ccccc1 (centres undefined)
inactive: [1] 0.152 | [2] -0.00539 | [4] 0.0892 | [5] -0.0521 | [6] 0.0796 | [7] -0.3 | [8] -0.122 | [9] -0.104
active: [3] -1.18
